Screening results as filed in PubChem.
NS1 inh: blocks influenza NS1 protein function. Potency, µM (titrated, usually from 46.1 µM), without a hit: top-dose activity, positive = more growth. 0.4% of 270,000 active; note: potency is the fitted concentration of half-maximal effect; actives are rising curves; nearly all actives have a fitted effect of over 50% in size
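In this qHTS, NS1 from influenza A is expressed in budding yeast, where it slows growth. Cells are switched from glucose to 2% galactose medium (pH 6.0, -URA), treated with compound, and growth recovery is read at OD600.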
Pf growth 48h: P. falciparum growth inhibition at 48 hours (one generation); AID 504832; Potency, µM (highest dose often 28.7 µM), without a hit: top-dose activity change, negative = inhibition, most hits filed as inhibitors; P. falciparum luciferase growth in erythrocytes, 48 h; 5.9% of 310,000 active; active = well fitted inhibition curve with a large enough effect; inconclusive = small, poorly fitted or top-dose-only effect, or another doubt; inactive = no such curve, though single readings can be large or run the other way; note: potency is the fitted concentration of half-maximal effect; % is set by controls: 0 for no effect and ±100 for the full control effect
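First compound was added to culture medium, then infected red cells at 0.1% parasitemia and 2% hematocrit (final). After incubation at 37 C under 5% CO2, luciferase detection reagent was dispensed and light output recorded.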
RE007 growth inh: less growth of the S. pombe RE007 Vpr strain; S. pombe RE007 Vpr strain, BacTiter-Glo ATP luminescence, 24 h; Potency, µM (top dose mostly 92.2 µM), for inactives: top-dose activity change, negative = less growth, usual class: inhibitors; 0.21% of 360,000 active; active = well fitted falling curve with a large enough effect; inconclusive = small, poorly fitted or top-dose-only effect; inactive = no such curve, though single readings can be large or run the other way; note: potency is the fitted concentration of half-maximal effect; % is set by controls: 0 for no effect and ±100 for the full control effect; nearly all actives have a fitted effect of over 50% in size
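Fission yeast RE007 carrying one integrated HIV-1 vpr copy, seeded at OD 0.01 in PMG+AL medium with 23 nL pinned compound. Grown 24 h at 30 degrees; viability read by BacTiter-Glo luminescence after 5 min.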
Pf growth 96h: P. falciparum growth inhibition at 96 hour, primary screen for plastid delayed-death inhibitors; P. falciparum luciferase reporter growth, 96 h; Potency, µM (series often up to 28.7 µM), inactives show at the top dose activity change, negative = inhibition, usual class: inhibitors; 6.9% of 320,000 active; AID 504834; active = well fitted inhibition curve with a large enough effect; inconclusive = small, poorly fitted or top-dose-only effect, or another doubt; inactive = no such curve, though single readings can be large or run the other way; note: potency is the fitted concentration of half-maximal effect; % is set by controls: 0 for no effect and ±100 for the full control effect
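Two-generation exposure (96 h) targets delayed-death phenotype. Reporter parasites carrying integrated firefly luciferase, in red cells at 2% hematocrit and 0.05% parasitemia final, kept at 37 C, 5% CO2; luminescence loss indicates inhibition.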
SARS PLpro yeast: blocks SARS-CoV papain-like protease in a yeast assay. 0.19% of 330,000 active. S. cerevisiae expressing SARS-CoV PLpro, growth rescue. Potency, µM (doses to about 32.9 µM), for the others: at the top dose activity, positive = growth rescue, hits mostly activators; note: potency is the fitted concentration of half-maximal effect; 0% is about no effect; nearly all actives have a fitted effect of over 55% in size
NS1 inh valid: influenza NS1 function inhibition validation. shares compounds with NS1 inh. influenza NS1 function cell assay, 15-point titration. activity change, negative = inhibition, % at 32.9 µM. 1,400 tested, under 10 active. AID 492980; note: 0% is about no effect
PR8 titer: reduces influenza A/PR/8/34 replication in MDCK cells; shares compounds with NS1 inh; virus titer (log TCID50), log10 TCID50 at 5 µM; AID 504647; 30% of 95 active; MDCK infected influenza A/PR/8/34, virus titer TCID50; active compounds read low; call rule not given here
Numbers without * were called inactive; ? = inconclusive; · = not tested or not shown; [ ] = dose if it differs, or a comment. Shown are actives, neighbours in structure and some others; about 9.5% of the full set was active somewhere. Unless noted, calls come from the whole dose curve.

SMILES	NS1 inh	Pf growth 48h	RE007 growth inh	Pf growth 96h	SARS PLpro yeast	NS1 inh valid	others
CN(C)S(=O)(=O)c1ccc2oc(SCC(=O)NCC(F)(F)F)nc2c1	10µM*	?	3.0%	27.9%	?	3.5
CCCN(CC(=O)Nc1ccccc1OC)C(=O)c1cc(-c2ccccc2)nn1-c1ccccc1	·	?	3.6%	?	-4.7%	·
CCOc1ccc(OCC)c(NS(=O)(=O)c2cccc3nsnc23)c1	?	-17.3%	-8.6%	37.8%	-0.6%	2.5
CSc1nc2ccccc2cc1/C=C(\C#N)c1ccccc1	2µM*	-5.9%	-1.8%	9.2%	4.3%	6.7
COC(=O)c1ccccc1NC(=S)N(Cc1ccc2c(c1)OCO2)Cc1cc2cc(C)ccc2[nH]c1=O	11.2µM*	?	6.7%	5.3%	5.6%	?
CCCCN(C)C(=O)c1sc(=O)n(Cc2c(C)cccc2C)c1C	·	·	0.2%[18.4 µM]	·	·	·
CCOC(=O)C1=C(C)Nc2nc(SCC)[nH]c(=O)c2C1c1ccncc1 (stereo not drawn)	?	?	21.1%	-62.5%	9.2%	-14.8
Cc1ccc(-n2nc3c(c2NC(=O)c2ccco2)CS(=O)(=O)C3)c(C)c1	11.6%	-5.6%	6.7%	?	13.2%	·
COc1cc(C)c(C(N)=O)c(OC)n1	?	0.6%	4.5%	-11.7%	-3.0%	0.5
C=CCNc1nc(S(=O)Cc2ccc(C)cc2)nc2c1CCCC2 (stereo not drawn)	·	286.2%	-5.2%	?	0.9%	·
CCCC1(c2ccccc2)NC(=O)N(CC(=O)c2[nH]c(C)c(C(=O)OCC)c2C)C1=O (stereo not drawn)	?	4.15µM*	24.6%	8.28µM*	0.1%	16.3	PR8 titer=6.66*
COc1cc(NC(=O)COC(=O)c2cc(S(=O)(=O)N3CCCCC3)ccc2Cl)c(C)cc1[N+](=O)[O-]	14.1µM*	14.8%	10.3%	-12.6%	1.7%	9.9	PR8 titer=8.33
Cc1ccc(S(=O)(=O)N2CCCCC2)cc1NC(=O)COC(=O)c1cccc(O)c1	·	·	3.1%	·	·	·
O=C(O)CSc1nnc(-c2cc3ccccc3o2)n1-c1ccccc1	?	7.4%	11.1%	?	11.3%	3.4
Cc1cnc(NC(=O)CN(C)S(=O)(=O)c2ccc(Cl)cc2)s1	7.94µM*	24.9%	7.1%	?	-9.9%	4.5
Cc1ccc2nc(SCC(=O)Nc3cc(C)on3)nc(=O)n2c1	·	?	5.8%	6.0%	1.3%	·
Cc1cc(C)c2c(n1)sc1c(-c3ccccc3)c(C#N)c(N)nc12	4.47µM*	4.9%	0.0%	2.1%	-2.2%	2.0
NNC(=O)COc1ccc(-c2n[nH]c(C(F)(F)F)c2-c2ccc(Br)cc2)c(O)c1	11.2µM*	9.28µM*	·	8.28µM*	-0.8%	1.9
COc1ccccc1NCC(=O)N/N=C/c1cccnc1	3.16µM*	0.0%	6.5%	?	-0.2%	32.2
COc1cc(C2C(C#N)=C(N)Oc3c2ccc2ccccc32)ccc1OCC(=O)Nc1cccc(C)c1 (stereo not drawn)	11.2µM*	11.7µM*	16.2%	19.7%	11.7%	4.7	PR8 titer=8.33
O=C(O)c1cccc(Cn2c(Cl)c(/C=N/NC(=O)c3ccccc3Cl)sc2=O)c1	0.794µM*	21.3%	-16.1%	-17.0%	3.6%	6.7
Cc1ccc(Sc2ncccc2C(=O)O)cc1C	?	-1.7%	-6.7%	58.5%	-3.4%	0.3
CCOC(=O)c1c(C)[nH]c(C(=O)CN2C(=O)NC(C)(c3ccc4ccccc4c3)C2=O)c1C (stereo not drawn)	?	?	1.4%	5.22µM*	-3.4%	-5.5
CCN(C[C@H]1N[C@@](CC)(C(=O)OC)[C@H]2C(=O)N(C)C(=O)[C@@H]12)S(=O)(=O)c1ccc(F)cc1	·	·	-1.8%	·	-0.7%	·
